36 molecules from PubChem BioAssay (NCI) can be followed below.

Each structure is given as a SMILES string. About 79,000 compounds went through this panel and 15% of them were active in at least one assay; those are over-represented in the sample as a whole. Unmarked numbers belong to inactive results. The source made the active and inactive calls. No stated cut-off is given here; in the data, active means growth inhibition above about 70%; inactive means the rest.

Test [1] in a line: NCI Yeast Anticancer Drug Screen. Data for the rad50 strain (AID 155).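 Further: 0% = growth of vehicle-only cultures of the same strain.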 As to conditions: S. cerevisiae rad50 strain growth inhibition; at 50.0 µM; active compounds read high. The procedure, abridged: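 Yeast carrying a defined DNA repair defect were exposed to test compounds, and growth was compared with vehicle-treated controls to give percent inhibition.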
The nature of test [2]: NCI Yeast Anticancer Drug Screen. Data for the mec2-1 strain (AID 157). Conditions: S. cerevisiae mec2-1 strain, at 50.0 µM, active compounds read high. The procedure, abridged: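 mec2-1 yeast strain, carrying an alteration in DNA damage repair or cell cycle control, was exposed to compounds; growth inhibition was measured relative to vehicle-treated controls.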
A short description of test [3]: NCI Yeast Anticancer Drug Screen. Data for the sgs1 mgt1 strain (AID 161).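 Further: 0% = growth of cultures given vehicle only.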 As to conditions: S. cerevisiae sgs1 mgt1 strain, at 50.0 µM, active compounds read high. An outline of the steps:
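Yeast cells carrying a defined DNA-repair defect were exposed to test compounds. Growth inhibition was measured relative to vehicle-treated controls.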

A short description of test [4]: NCI Yeast Anticancer Drug Screen. Data for the cln2 rad14 strain (AID 165).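 Further: 0% = growth equal to vehicle treated cultures.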 Conditions: S. cerevisiae cln2 rad14 strain, at 50.0 µM, active compounds read high. An outline of the steps:
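Yeast carrying cln2 and rad14 alterations (cell cycle control and DNA damage repair) were exposed to compounds. Growth inhibition was measured against vehicle-treated controls.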

The nature of test [5]: NCI Yeast Anticancer Drug Screen. Data for the bub3 strain (AID 167). As to conditions: S. cerevisiae bub3 mutant strain, at 50.0 µM, active compounds read high. The procedure, abridged:
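Compounds were applied to a genetically altered yeast strain carrying a cell-cycle control defect. Growth inhibition was scored against vehicle-treated controls.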

A short description of test [6]: NCI Yeast Anticancer Drug Screen. Data for the mlh1 rad18 strain (AID 175). As to conditions: S. cerevisiae mlh1 rad18 strain growth inhibition; at 50.0 µM; active compounds read high. An outline of the steps:
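Growth inhibition of the yeast strain was measured after compound exposure and expressed relative to vehicle-treated controls. The strain carries defined defects in DNA damage repair.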

Consider `O=C1c2ccccc2C(=O)c2ccccc21`, for which the growth inhibition in test [1] is 37%; in test [2], 5.25%; in test [3], 1.95%; in test [4], -29.4%; in test [5], 25.5%; in test [6], 47.5%.
Take `S=P(N1CCCCC1)(N1CCCCC1)N1CCCCC1`: the growth inhibition in test [1] was -6.95%; in test [2] it was -6.8%; in test [3] it was -3.15%; in test [4], -17.8%; in test [5], -4.2%; in test [6], -7.1%.
Take `O=P1(c2ccccc2)CCCCN1` (stereo unspecified): the growth inhibition in test [1] was 12.2%; in test [2], -16.1%; in test [3] it was -5.1%; in test [4] it was -20.9%; in test [5], 3.55%; in test [6], 1.8%.
For the molecule `CC1=C(\C=C/C(C)=C/C=C/C(C)=C/C=C/C=C(C)\C=C\C=C(C)/C=C/C2=C(C)CCCC2(C)C)C(C)(C)CCC1`, the growth inhibition in test [1] is 28.8%; in test [2], 9.35%; in test [3], 27.1%; in test [4] it was 26.4%; in test [5], 37.2%; in test [6] it was 45.5%.
`O=C(Cl)c1ccc[nH]1`: the growth inhibition in test [1] is -0.95%; in test [2], -13.9%; in test [3] it was -13.7%; in test [4] it was 21.1%; in test [5], -25.6%; in test [6] it was -0.15%.
For the molecule `[C-]#[O+].[C-]#[O+].[Ir].[O-]c1cccc2cccnc12`, the growth inhibition was -19.2% in test [1]; -27.6% in test [2]; -4.6% in test [3]; 12.7% in test [4]; -13.2% in test [5]; -4.8% in test [6].
Consider `CCCCOP(=O)(Cc1ccccc1)Oc1ccccc1` (stereo unspecified), for which the growth inhibition in test [1] was 73% (active); in test [2], 32%; in test [3], 68.8%; in test [4], 50.4%; in test [5], 35.3%; in test [6], 27.6%.
As to `CCC(=O)c1ccc(N)cc1`, the growth inhibition in test [1] is 7.95%; in test [2], 4.45%; in test [3], 2.15%; in test [4], -26.4%; in test [5], -4.8%; in test [6], 6.25%.
Take `CC(=O)CCC(=O)O.[Ni]`: the growth inhibition in test [1] is -37.5%; in test [2], 0.2%; in test [3] it was -7.45%; in test [4], -27.4%; in test [5], -7.65%; in test [6] it was 1.9%.
As to `CN(/N=C/c1ccnc2ccccc12)c1c([N+](=O)[O-])cc([N+](=O)[O-])cc1[N+](=O)[O-]`, the growth inhibition in test [1] is -0.25%; in test [2], -4.65%; in test [3], -18.8%; in test [4], 18.9%; in test [5], -10%; in test [6] it was -8.4%.
On to `COc1cc(C2c3cc4c(cc3OC3(OC)COC(=O)C23)OCO4)cc(OC)c1OC(C)=O` (stereo unspecified), for which the growth inhibition was -8.95% in test [1]; 0.45% in test [2]; -2.05% in test [3]; -6.9% in test [4]; -24.6% in test [5]; 8.1% in test [6].
Regarding `C=CCN1CC2CN=NC2(C#N)C1` (stereo unspecified), the growth inhibition in test [1] is -10.8%; in test [2] it was 6.45%; in test [3] it was 0.65%; in test [4], -22.3%; in test [5], 6.7%; in test [6], -4.95%.
On to `CC(C)(C)c1ccc2c(cc[n+]3ccccc23)c1`, for which the growth inhibition in test [1] is -9.05%; in test [2] it was -6.85%; in test [3], 2.05%; in test [4], 4.05%; in test [5], 2.35%; in test [6] it was -11.9%.
For the molecule `CN(C)C(=O)Sc1c(Cl)cc(Cl)cc1S(=O)(=O)F`, the growth inhibition in test [1] is 43.1%; in test [2] it was 6.9%; in test [3] it was 56%; in test [4] it was 32.6%; in test [5] it was -3.2%; in test [6], 20.6%.
Take `CC1(C)CN=C(Nc2ccc(F)c(Cl)c2)S1`: the growth inhibition was 12.9% in test [1]; 1.15% in test [2]; -17.9% in test [3]; 9.8% in test [4]; -24.7% in test [5]; -35.4% in test [6].
As to `O=C(O)/C=C/c1ccc(S(=O)(=O)F)cc1`, the growth inhibition is 36.4% in test [1]; -16% in test [2]; 16.6% in test [3]; 15.9% in test [4]; 34% in test [5]; 20.6% in test [6].
Take `N#CCCO`: the growth inhibition was -7.35% in test [1]; 5.05% in test [2]; 0.55% in test [3]; -6.9% in test [4]; -3.7% in test [5]; -6.2% in test [6].
Turning to `O=C1CCCN1CC#CCN1CCCC1`, the growth inhibition is -13.8% in test [1]; -20.9% in test [2]; 16.9% in test [3]; 3.3% in test [4]; 8.55% in test [5]; 6.2% in test [6].
Consider `CCOC(=S)S.[Pb]`, for which the growth inhibition is 18.9% in test [1]; 21.8% in test [2]; 27.2% in test [3]; 13.6% in test [4]; 26.2% in test [5]; 9.7% in test [6].
On to `Cc1nc2ccccc2c(=O)n1-c1ccccc1`, for which the growth inhibition was -13.6% in test [1]; -15.9% in test [2]; 0% in test [3]; 15.9% in test [4]; 10.9% in test [5]; -3.8% in test [6].
Regarding `O=S1(=O)OCCO1`, the growth inhibition was -3.5% in test [1]; -9% in test [2]; -3.8% in test [3]; -27.4% in test [4]; -5.55% in test [5]; 7.9% in test [6].
For the molecule `[Cl][Ni][Cl].[NH-]CCN1CC1.[NH-]CCN1CC1`, the growth inhibition was -9.75% in test [1]; 19.4% in test [2]; 19.4% in test [3]; -26.4% in test [4]; -4.55% in test [5]; -5.75% in test [6].
In the case of `N.N.N.N.N.O=[N+]([O-])[O-].[Co+3].[O-][Cl+3]([O-])([O-])[O-]`, the growth inhibition is -13.7% in test [1]; 4.6% in test [2]; -10.5% in test [3]; -3.15% in test [4]; -4.45% in test [5]; -7.75% in test [6].
For the molecule `COc1cc(C=C2C(=O)NC(=O)NC2=O)ccc1O`, the growth inhibition in test [1] was 1.85%; in test [2], -23.4%; in test [3], 5.05%; in test [4], 4.3%; in test [5], -2%; in test [6], 6.35%.
For `CN=c1ssc(/N=C(\SC)N(C)C)[n+]1C`, the growth inhibition in test [1] was -17.7%; in test [2] it was -10.1%; in test [3], -13.8%; in test [4], -65.7%; in test [5], -19.4%; in test [6], 3.05%.
Regarding `C#CC(C)N1CCC2(CC1)C(=O)NCN2c1ccccc1` (stereo unspecified), the growth inhibition in test [1] is -19.3%; in test [2], -6.1%; in test [3], -15.7%; in test [4], -2.85%; in test [5], -4.05%; in test [6] it was 0.65%.
Take `C(#CP(c1ccccc1)c1ccccc1)c1ccccc1`: the growth inhibition in test [1] is 62.5%; in test [2], 34.5%; in test [3], 74.8% (active); in test [4], 20.1%; in test [5], 76.8% (active); in test [6] it was 85.5% (active).
`C=C[C](=C)[Pb]([CH2]C)([CH2]C)[CH2]C`: the growth inhibition in test [1] is -7.3%; in test [2], 4.75%; in test [3], -10.5%; in test [4], 13.7%; in test [5], -10.6%; in test [6], 5.5%.
Consider `O=C(O)c1ccc([N+](=O)[O-])c([N+](=O)[O-])c1`, for which the growth inhibition was 22.2% in test [1]; 4.95% in test [2]; 32.9% in test [3]; 7.05% in test [4]; 10% in test [5]; 24.6% in test [6].
Turning to `O=c1c(O)c(-c2ccccc2)oc2ccccc12.[Zr]`, the growth inhibition in test [1] was -22.1%; in test [2], -6.65%; in test [3], -7.7%; in test [4] it was 18.4%; in test [5] it was 22.4%; in test [6], -7.75%.
With `CNC(=O)CCl`, the growth inhibition in test [1] was 5.65%; in test [2], 3.4%; in test [3], -0.45%; in test [4], -7.15%; in test [5], -0.75%; in test [6], 6.4%.
`C=[CH][Pb]([CH]=C)([CH]=C)[O]C(C)=O`: the growth inhibition in test [1] was 97.2% (active); in test [2], 98% (active); in test [3], 97.9% (active); in test [4], 98.8% (active); in test [5], 98.2% (active); in test [6], 99% (active).
Take `C#CC1(OC(C)=O)CCC2C3CCC4=CC(=O)CCC4(C)C3CCC21C` (stereo unspecified): the growth inhibition in test [1] was 32%; in test [2] it was 6.1%; in test [3] it was 4.4%; in test [4], -11.2%; in test [5], -8.8%; in test [6] it was 19.7%.
For the molecule `CN(C)C(=O)c1nnsc1NN=O`, the growth inhibition in test [1] was 32%; in test [2], 33.7%; in test [3], -35.1%; in test [4] it was 8.35%; in test [5], -14.4%; in test [6], 9.35%.
Turning to `CCC1(CCO)C(=O)NC(=O)NC1=O`, the growth inhibition is -1.6% in test [1]; -48.9% in test [2]; -0.4% in test [3]; -12.2% in test [4]; -14.8% in test [5]; -2.7% in test [6].
`CCC[P+](CCC)(CCC)CCCCCCCCCC[P+](CCC)(CCC)CCC`: the growth inhibition in test [1] was -2.65%; in test [2], -13%; in test [3] it was 2.05%; in test [4] it was -21.2%; in test [5], -1.15%; in test [6], -0.5%.
